Assay [1] deals with Gonadotropin-releasing hormone receptor (Homo sapiens) (UniProt P30968). Kind of assay: Human gonadotropin-releasing hormone receptor (GnRHR) small molecule agonists, calcium flux assay in GnRHR-HEK293 cells (AID 1920063). Further: nearly all actives have a fitted effect of over 35% in size. Summed up:
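Agonist mode: compounds at 15 concentrations, in triplicate, went onto calcium dye-loaded GnRHR-HEK293 cells. Intracellular calcium was then followed as 480/540 nm fluorescence at 1 s intervals over 3 min.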

In assay [2] the target is KiSS-1 receptor (Homo sapiens) (UniProt Q969F8). Kind of assay: Human kisspeptin (KISS1R) small molecule agonists, calcium flux assay in KISS1R-HEK293 cells (AID 1920064; active means well fitted activation curve with a large enough effect in the repeat runs). In a few lines: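 Agonist mode: intracellular calcium rise tracked at 1 s intervals over 3 min (480/540 nm) immediately after compound addition to dye-loaded KISS1R-HEK293 stable cells. Each compound tested at 15 concentrations in triplicate.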
Chain of KiSS-1 receptor (Homo sapiens) (Q969F8 whole entry, looked up): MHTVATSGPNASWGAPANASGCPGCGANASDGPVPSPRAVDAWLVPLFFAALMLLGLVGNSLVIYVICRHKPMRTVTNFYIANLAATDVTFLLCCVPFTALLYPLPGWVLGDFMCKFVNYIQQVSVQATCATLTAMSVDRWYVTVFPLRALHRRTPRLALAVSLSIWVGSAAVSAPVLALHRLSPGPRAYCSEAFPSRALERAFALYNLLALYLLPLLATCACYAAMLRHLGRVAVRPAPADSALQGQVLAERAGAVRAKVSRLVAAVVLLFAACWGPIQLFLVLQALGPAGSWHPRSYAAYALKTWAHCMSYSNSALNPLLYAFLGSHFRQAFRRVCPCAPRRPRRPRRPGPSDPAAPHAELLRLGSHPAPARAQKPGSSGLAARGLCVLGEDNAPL

The nature of assay [3]: G protein-coupled receptor (GPCR) small molecule agonists, calcium flux assay: HEK293 wild type cell line counter screen (AID 1920065). In a few lines:
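Calcium flux counter screen: compound added in agonist mode at 15 concentrations in triplicate to dye-loaded parental HEK293 cells. Fluorescence (480/540) read kinetically for 3 min; ATP served as positive control.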

Assay [4] is described as follows: p53 small molecule agonists, cell-based qHTS assay with human liver microsomes (AID 1963577). In a few lines:
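Cells carrying a p53-responsive bla reporter were rested 5 h (37 C, 5% CO2) before compound transfer. Human liver microsomes plus NADPH, 0.5 mg/mL final apiece, supplied metabolism during the 16 h 37 C exposure.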

Assay [5] in a line: p53 small molecule agonists, cell-based qHTS assay with rat liver microsomes (AID 1963578). Summed up:
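Fluorescence from a beta-lactamase reporter under a p53 response element was measured after cells had been incubated 16 h at 37 C with test compound and rat liver microsomes plus NADPH (0.5 mg/mL final each).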

A short description of assay [6]: p53 small molecule agonists, cell-based qHTS assay with human liver microsomes: qHTS cell viability counter screen (AID 1963579). Further: nearly all actives have a fitted effect of over 45% in size. In a few lines:
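Seed p53RE-bla cells at 4,000 per well; incubate 5 h at 37 C; add compound, human liver microsomes and NADPH; incubate 16 h at 37 C; add CellTiter-Glo; after 30 min at room temperature, read luminescence.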

The nature of assay [7]: p53 small molecule agonists, cell-based qHTS assay: qHTS cell viability counter screen (AID 1963581). Further: nearly all actives have a fitted effect of over 45% in size. Further: potency means the concentration at half of the fitted maximal effect. Summed up:
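Counter screen read by CellTiter-Glo luminescence (ATP content, 30 min at room temperature), run in the same wells as the beta-lactamase reporter read. HCT-116 p53RE-bla cells saw compounds for 16 h at 37 C.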

Assay [8] is described as follows: p53 small molecule agonists, cell-based qHTS assay (AID 1963582; active means well fitted activation curve with a large enough effect in the signal ratio in the repeat runs, not every such curve was filed as active; the % refers to the signal ratio). Summed up: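 Read-out is beta-lactamase FRET fluorescence after 2 h at room temperature with LiveBLAzer B/G substrate. p53 response element-bla cells were treated 16 h at 37 C with compounds in DMSO, added 5 h after seeding.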
Assay [9] in a line: cAMP Responsive Elements (CRE) small molecule agonists, cell-based qHTS assay (AID 1963590). Summed up:
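Agonist mode: compound added to CRE-bla HEK 293T cells (2,000/well, 18 h after plating) for 3 h at 37 C/5% CO2. Reporter activity detected via FRET beta-lactamase substrate, 2 h room-temperature loading.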

The target of assay [10] is Beta-2 adrenergic receptor (Homo sapiens) (UniProt P07550). Put plainly: Adrenergic beta2 receptor (ADRB2) small molecule agonists, cell-based qHTS assay (AID 1963593).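 Further: CHO cells stably overexpressing human ADRB2.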 In a few lines: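 CHO cells stably over-expressing ADRB2 were plated overnight at 37C, then dosed with compounds plus a stimulation mix containing 100uM IBMX and 25uM Ro-20-1724 for 0.5hr at room temperature. cAMP was measured by HTRF competition, 1hr.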
Chain of Beta-2 adrenergic receptor (Homo sapiens) (P07550 whole entry, looked up): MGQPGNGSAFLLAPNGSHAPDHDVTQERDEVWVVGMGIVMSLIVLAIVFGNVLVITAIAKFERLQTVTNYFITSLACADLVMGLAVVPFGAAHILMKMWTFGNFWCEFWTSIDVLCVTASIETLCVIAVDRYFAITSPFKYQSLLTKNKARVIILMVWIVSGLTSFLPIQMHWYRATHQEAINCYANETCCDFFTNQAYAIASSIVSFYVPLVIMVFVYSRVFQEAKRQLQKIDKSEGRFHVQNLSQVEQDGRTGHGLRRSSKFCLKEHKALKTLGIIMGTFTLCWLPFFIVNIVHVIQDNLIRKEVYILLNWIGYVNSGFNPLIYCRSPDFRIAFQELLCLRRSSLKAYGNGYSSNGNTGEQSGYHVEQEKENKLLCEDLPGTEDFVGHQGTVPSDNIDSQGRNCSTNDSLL

Assay [11] deals with D(2) dopamine receptor (Homo sapiens) (UniProt P14416). Kind of assay: Dopamine D2 receptor (DRD2) small molecule agonists, cell-based qHTS assay (AID 1963594). Further: nearly all actives have a fitted effect of over 35% in size. In a few lines:
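HEK293 cells stably expressing DRD2 were cultured 24 h at 37 C, then given Ro20-1724 (0.1 mM final) and compounds for 10 min at room temperature. NKH477 (200nM) was then added for 30 min. cAMP was read by HTRF.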

Assay [12] has the same target. Put plainly: Dopamine D2 receptor (DRD2) small molecule antagonists, cell-based qHTS assay (AID 1963595; active means well fitted inhibition curve with a large enough effect in the signal ratio in the repeat runs, with a control signal flat; the % refers to the signal ratio). In a few lines: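 Readout: HTRF cAMP, cAMP-d2 competing with cellular cAMP for anti-cAMP cryptate, read after 1 h. Cells: DRD2-HEK293. Conditions: 0.1 mM Ro20-1724, 12 nM quinpirole, 200 nM NKH477, 30 min RT.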
A short description of assay [13]: p53 small molecule agonists, cell-based qHTS assay with rat liver microsomes: qHTS cell viability counter screen (AID 1963580). Further: nearly all actives have a fitted effect of over 45% in size. Summed up:
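Counter screen for cytotoxicity under metabolic activation: rat liver microsomes and NADPH, 0.5 mg/mL final each, added with compounds to p53RE-bla HCT-116 cells; 16 h at 37 C, then ATP luminescence read.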

The target in assay [14] is 5-hydroxytryptamine receptor 2A (Homo sapiens) (UniProt P28223). Put plainly: 5-hydroxytryptamine receptor 2A (HTR2A) small molecule antagonists, cell-based qHTS assay (AID 1963586). Further: nearly all actives have a fitted effect of over 45% in size. Summed up: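 CHO cells stably expressing human HTR2A were plated for 18 h at 37 C, then loaded with calcium dye for 1 h. Compounds were preincubated 5 min at room temperature before DOI (4 nM solution) was added. Kinetic fluorescence was read for 3 min.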
Chain of 5-hydroxytryptamine receptor 2A (Homo sapiens) (P28223 whole entry, looked up): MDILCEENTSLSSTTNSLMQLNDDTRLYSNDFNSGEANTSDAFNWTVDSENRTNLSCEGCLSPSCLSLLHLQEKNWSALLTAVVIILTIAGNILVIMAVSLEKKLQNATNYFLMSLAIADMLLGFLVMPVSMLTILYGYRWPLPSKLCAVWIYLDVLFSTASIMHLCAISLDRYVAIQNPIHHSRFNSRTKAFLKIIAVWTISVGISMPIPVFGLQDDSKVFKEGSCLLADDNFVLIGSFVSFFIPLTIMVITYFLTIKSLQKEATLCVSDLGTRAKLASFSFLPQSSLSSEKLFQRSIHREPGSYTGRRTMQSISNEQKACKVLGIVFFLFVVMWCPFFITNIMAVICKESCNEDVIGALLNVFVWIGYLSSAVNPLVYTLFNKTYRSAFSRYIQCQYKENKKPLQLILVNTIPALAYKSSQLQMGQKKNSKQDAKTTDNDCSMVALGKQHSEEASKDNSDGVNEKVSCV

For assay [15] the target is unchanged. Kind of assay: 5-hydroxytryptamine receptor 2A (HTR2A) small molecule agonists, cell-based qHTS assay (AID 1963587). Further: nearly all actives have a fitted effect of over 30% in size. In a few lines:
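HTR2A-CHO cells, plated 18 h at 37 C/5% CO2, dye-loaded 1 h at 37 C; compounds in DMSO added by pin tool (agonist mode). Intracellular calcium flux read as kinetic fluorescence on FDSS over 2 min at 1 s intervals.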

Assay [16] addresses Muscarinic acetylcholine receptor M1 (Homo sapiens) (UniProt P11229). Kind of assay: Cholinergic receptor muscarinic 1 (CHRM1) small molecule antagonists, cell-based qHTS assay (AID 1963588). Further: nearly all actives have a fitted effect of over 40% in size. Summed up:
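Compounds were tested at 15 concentrations in three independent runs. Dye-loaded CHRM1-CHO cells were exposed 5 min at room temperature before stimulation by acetylcholine added at 50nM. Intracellular calcium was read kinetically on FDSS for 3 min.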

For assay [17] the target is unchanged. Kind of assay: Cholinergic receptor muscarinic 1 (CHRM1) small molecule agonists, cell-based qHTS assay (AID 1963589). Further: nearly all actives have a fitted effect of over 35% in size. Summed up:
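Agonist-mode calcium-flux screen: compounds at 15 concentrations, three independent runs, were pin-transferred onto dye-loaded human CHRM1-CHO cells. Fluorescence was then recorded kinetically every second over minutes.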

In assay [18] the target is Beta-2 adrenergic receptor (Homo sapiens) (UniProt P07550). Put plainly: Adrenergic beta2 receptor (ADRB2) small molecule antagonists, cell-based qHTS assay (AID 1963592). Further: series mostly up to about 92 µM; nearly all actives have a fitted effect of over 50% in size. In a few lines:
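Assay format: CHO-ADRB2 cells, 18-20hr seeding at 37C/5% CO2, then compound plus 1nM isoproterenol agonist mix for 0.5hr RT. Homogeneous time-resolved fluorescence cAMP detection after 1hr, expressed as 665/615 nm ratio.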

Assay [19] in a line: cAMP Responsive Elements (CRE) small molecule antagonists, cell-based qHTS assay (AID 1963591; active means well fitted inhibition curve with a large enough effect in the signal ratio in the repeat runs, not every such curve was filed as active; the % refers to the signal ratio). In a few lines: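 Antagonist mode: compounds are added alongside the adenylyl cyclase activator NKH477 (0.25 uM final) to CRE-bla HEK293T cells for 3 h. LiveBLAzer FRET substrate, 2 h at room temperature, reports bla expression.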

Results filed as inconclusive are left out. The source made the active and inactive calls. Unless noted, the call rests on the fitted dose curve.

Chain of Muscarinic acetylcholine receptor M1 (Homo sapiens) (P11229 whole entry, looked up): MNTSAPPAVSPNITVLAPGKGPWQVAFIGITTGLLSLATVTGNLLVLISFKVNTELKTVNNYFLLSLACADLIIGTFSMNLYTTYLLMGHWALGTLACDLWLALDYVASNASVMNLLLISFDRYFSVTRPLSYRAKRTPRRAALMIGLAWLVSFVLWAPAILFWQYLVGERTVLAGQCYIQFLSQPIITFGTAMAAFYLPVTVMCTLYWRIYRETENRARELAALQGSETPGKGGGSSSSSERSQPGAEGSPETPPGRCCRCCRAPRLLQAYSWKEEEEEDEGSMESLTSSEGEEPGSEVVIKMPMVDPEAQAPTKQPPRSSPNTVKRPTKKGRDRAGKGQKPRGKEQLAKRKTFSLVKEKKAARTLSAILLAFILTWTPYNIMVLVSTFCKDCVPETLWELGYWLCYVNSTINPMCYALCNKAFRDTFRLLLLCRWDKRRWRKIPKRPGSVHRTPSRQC
Chain of D(2) dopamine receptor (Homo sapiens) (P14416 whole entry, looked up): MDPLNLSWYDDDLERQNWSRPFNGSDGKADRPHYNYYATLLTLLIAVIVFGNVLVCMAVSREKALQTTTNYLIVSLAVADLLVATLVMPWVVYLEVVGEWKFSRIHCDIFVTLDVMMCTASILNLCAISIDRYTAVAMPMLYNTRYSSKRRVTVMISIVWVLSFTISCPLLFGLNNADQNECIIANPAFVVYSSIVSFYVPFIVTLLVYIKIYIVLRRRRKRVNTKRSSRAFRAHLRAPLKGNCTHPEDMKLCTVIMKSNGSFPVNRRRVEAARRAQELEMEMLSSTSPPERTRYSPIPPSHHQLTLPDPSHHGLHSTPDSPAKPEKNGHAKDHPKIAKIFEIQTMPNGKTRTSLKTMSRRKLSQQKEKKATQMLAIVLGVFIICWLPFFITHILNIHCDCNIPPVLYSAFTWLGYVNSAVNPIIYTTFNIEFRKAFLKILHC
Chain of Gonadotropin-releasing hormone receptor (Homo sapiens) (P30968 whole entry, looked up): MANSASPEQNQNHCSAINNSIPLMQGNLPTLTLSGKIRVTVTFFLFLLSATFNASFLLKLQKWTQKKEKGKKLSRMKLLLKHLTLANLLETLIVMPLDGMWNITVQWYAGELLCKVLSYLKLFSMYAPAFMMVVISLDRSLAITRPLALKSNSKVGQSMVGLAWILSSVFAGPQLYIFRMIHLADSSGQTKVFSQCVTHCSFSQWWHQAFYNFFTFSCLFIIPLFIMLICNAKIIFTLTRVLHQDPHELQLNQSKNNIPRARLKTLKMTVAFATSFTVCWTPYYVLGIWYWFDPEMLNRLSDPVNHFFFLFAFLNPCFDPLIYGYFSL

As to `C[C@]12CCC(=O)C=C1CC[C@@H]1[C@@H]2CC[C@@]2(C)[C@H]1CC[C@]2(C)O`, the Potency entry in [1], in assay [2], in assay [3], in [4], in assay [5] and in assay [6] was “inactive” throughout. The Potency result in assay [7], in [8], in assay [9], in assay [10], in assay [11] and in [12] was “inactive” in each case.

With `[Cd+2].[Cl-].[Cl-]`, the Potency entry in assay [1], in [2], in assay [3], in [6], in assay [13] and in assay [14] was “inactive” in each case. Also, the Potency entry in assay [15], in assay [16], in assay [17], in [18], in assay [11] and in assay [12] was “inactive” each time. Further, in assay [7], the Potency was 36.7 µM (active).

As for `OC[C@@H](O)[C@H]1O[C@@H]2O[C@H](C(Cl)(Cl)Cl)O[C@@H]2[C@H]1O`, the Potency entry in assay [1], in assay [2], in assay [3], in [6], in [13] and in assay [7] was “inactive” throughout. For the same molecule, the Potency result in assay [14], in assay [15], in [16], in [17], in assay [9] and in [19] was “inactive” each time. For the same molecule, the Potency result in assay [18], in assay [11] and in assay [12] was “inactive” in each case.

Consider `N#Cc1ccccn1`, for which the Potency entry in assay [1], in [2], in assay [3], in [5], in assay [6] and in assay [13] was “inactive” in each case. In addition, the Potency entry in assay [7], in [8], in assay [14], in assay [15], in [16] and in assay [17] was “inactive” throughout. Further, the Potency result in [19], in [18], in assay [10], in assay [11] and in assay [12] was “inactive” each time.

For the molecule `COC(=O)NS(=O)(=O)c1ccc(N)cc1`, the Potency entry in assay [1], in assay [2], in [3], in [4], in assay [5] and in assay [6] was “inactive” in each case. For the same molecule, the Potency entry in assay [13], in assay [14], in assay [15], in assay [16], in assay [17] and in [19] was “inactive” in each case. The Potency result in assay [18], in [11] and in assay [12] was “inactive” in each case.

Consider `CCCCCc1cc(O)cc(O)c1`, for which the Potency result in [1], in assay [2], in [3], in [6], in assay [13] and in [8] was “inactive” throughout. For the same molecule, the Potency entry in [14], in assay [15], in [16], in assay [17], in assay [19] and in [18] was “inactive” throughout. The Potency entry in [10], in [11] and in [12] was “inactive” each time.

Regarding `CCCCCCOC(=O)c1ccccc1C(=O)OCCCCCC`, the Potency entry in assay [1], in assay [2], in [3], in [6], in assay [13] and in [7] was “inactive” throughout. In addition, the Potency result in [8], in assay [14], in assay [15], in assay [16], in [17] and in [9] was “inactive” throughout. Further, the Potency result in assay [19], in assay [18], in [11] and in [12] was “inactive” each time.

For `CCn1cc[n+](C)c1C`, the Potency entry in assay [1], in assay [2], in [3], in assay [6], in assay [13] and in assay [7] was “inactive” in each case. The Potency result in assay [14], in [15], in [16], in assay [17], in assay [9] and in assay [19] was “inactive” each time. The Potency entry in [18], in assay [10], in assay [11] and in assay [12] was “inactive” throughout.

(Values after PubChem BioAssay (Tox21).)
